The sample as a whole holds a higher share of the strongest signals than the screen did.
Tests used:
Assay in all cases: glycan array binding signal (z-score within array); higher = stronger binding
Settings in all cases: glycan notation: IUPAC condensed, linker removed
[1] = biological target: Fuc(a1-2)Gal(b1-3)GalNAc(b1-4)[Neu5Ac(a2-3)]Gal(b1-4)Glc
Outline: (§1)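 Glycan array binding is given as a within-array Z-score, which can be read as non-binding when negative. The arrays, 3228 of them, came from the Consortium for Functional Glycomics database and were retained only where the protein sequence was available. Z-scores were averaged across arrays of the same protein sequence at different concentrations or buffers and across linkers.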

[2] = biological target: Fuc(a1-2)Gal(b1-3)[Fuc(a1-4)]GlcNAc
Outline: as §1

[3] = biological target: Fuc(a1-2)Gal(b1-4)GlcNAc(b1-2)[Fuc(a1-2)Gal(b1-4)GlcNAc(b1-4)]Man(a1-3)[Fuc(a1-2)Gal(b1-4)GlcNAc(b1-2)Man(a1-6)]Man(b1-4)GlcNAc(b1-4)GlcNAc
Outline: as §1

[4] = biological target: Fuc(a1-2)Gal(b1-4)[Fuc(a1-3)]GlcNAc(b1-3)Gal(b1-4)[Fuc(a1-3)]GlcNAc
Outline: as §1

[5] = biological target: Fuc(a1-2)Gal3S(b1-4)GlcNAc
Outline: as §1

[6] = biological target: Fuc(a1-2)[Gal(a1-3)]Gal(b1-4)[Fuc(a1-3)]GlcNAc(b1-3)GalNAc
Outline: as §1

[7] = biological target: Fuc(a1-2)[GalNAc(a1-3)]Gal(b1-3)GlcNAc(b1-2)Man(a1-3)[Fuc(a1-2)[GalNAc(a1-3)]Gal(b1-3)GlcNAc(b1-2)Man(a1-6)]Man(b1-4)GlcNAc(b1-4)[Fuc(a1-6)]GlcNAc
Outline: as §1

Gal(a1-2)Gal = biological target: Gal(a1-2)Gal
Outline: as §1

[8] = biological target: Gal(a1-3)Gal(b1-3)[Fuc(a1-4)]GlcNAc(b1-2)Man(a1-3)[Gal(a1-3)Gal(b1-3)[Fuc(a1-4)]GlcNAc(b1-2)Man(a1-6)]Man(b1-4)GlcNAc(b1-4)GlcNAc
Outline: as §1

Gal(a1-3)Gal(b1-4)GlcNAc = biological target: Gal(a1-3)Gal(b1-4)GlcNAc
Outline: as §1

Gal(a1-4)Gal(b1-4)GlcNAc = biological target: Gal(a1-4)Gal(b1-4)GlcNAc
Outline: as §1

[9] = biological target: Gal(b1-3)GlcNAc(b1-2)Man(a1-3)[GlcNAc(b1-4)][Gal(b1-3)GlcNAc(b1-2)Man(a1-6)]Man(b1-4)GlcNAc(b1-4)GlcNAc
Outline: as §1

[10] = biological target: Gal(b1-3)GlcNAc(b1-3)Gal(b1-4)[Fuc(a1-3)]GlcNAc
Outline: as §1

[11] = biological target: Gal(b1-4)GlcNAc(b1-2)Man(a1-6)[GlcNAc(b1-2)Man(a1-3)]Man(b1-4)GlcNAc(b1-4)GlcNAc
Outline: as §1

[12] = biological target: Gal(b1-4)GlcNAc(b1-3)Gal(b1-4)GlcNAc(b1-2)[Gal(b1-4)GlcNAc(b1-3)Gal(b1-4)GlcNAc(b1-6)]Man(a1-6)[Gal(b1-4)GlcNAc(b1-3)Gal(b1-4)GlcNAc(b1-2)Man(a1-3)]Man(b1-4)GlcNAc(b1-4)GlcNAc
Outline: as §1

[13] = biological target: Gal(b1-4)GlcNAc(b1-3)Gal(b1-4)GlcNAc(b1-3)Gal(b1-4)GlcNAc(b1-3)Gal(b1-4)GlcNAc(b1-2)Man(a1-3)[Gal(b1-4)GlcNAc(b1-3)Gal(b1-4)GlcNAc(b1-3)Gal(b1-4)GlcNAc(b1-3)Gal(b1-4)GlcNAc(b1-2)Man(a1-6)]Man(b1-4)GlcNAc(b1-4)[Fuc(a1-6)]GlcNAc
Outline: as §1

[14] = biological target: Gal(b1-4)GlcNAc(b1-3)Gal(b1-4)GlcNAc(b1-3)Gal(b1-4)GlcNAc(b1-3)Gal(b1-4)GlcNAc(b1-3)Gal(b1-4)GlcNAc(b1-2)Man(a1-3)[Gal(b1-4)GlcNAc(b1-3)Gal(b1-4)GlcNAc(b1-3)Gal(b1-4)GlcNAc(b1-3)Gal(b1-4)GlcNAc(b1-3)Gal(b1-4)GlcNAc(b1-2)Man(a1-6)]Man(b1-4)GlcNAc(b1-4)[Fuc(a1-6)]GlcNAc
Outline: as §1

[15] = biological target: Gal(b1-4)GlcNAc(b1-3)Gal(b1-4)GlcNAc(b1-3)Gal(b1-4)GlcNAc(b1-3)Gal(b1-4)GlcNAc(b1-3)Gal(b1-4)GlcNAc(b1-2)[Gal(b1-4)GlcNAc(b1-3)Gal(b1-4)GlcNAc(b1-3)Gal(b1-4)GlcNAc(b1-3)Gal(b1-4)GlcNAc(b1-3)Gal(b1-4)GlcNAc(b1-6)]Man(a1-6)[Gal(b1-4)GlcNAc(b1-3)Gal(b1-4)GlcNAc(b1-3)Gal(b1-4)GlcNAc(b1-3)Gal(b1-4)GlcNAc(b1-3)Gal(b1-4)GlcNAc(b1-2)Man(a1-3)]Man(b1-4)GlcNAc(b1-4)[Fuc(a1-6)]GlcNAc
Outline: as §1

[16] = biological target: Gal(b1-4)GlcNAc(b1-6)GalNAc
Outline: as §1

Gal(b1-4)GlcNAc6P = biological target: Gal(b1-4)GlcNAc6P
Outline: as §1

Gal3S(b1-3)GalNAc = biological target: Gal3S(b1-3)GalNAc
Outline: as §1

[17] = biological target: GalNAc(a1-3)GalNAc(b1-3)Gal(a1-4)Gal(b1-4)Glc
Outline: as §1

[18] = biological target: GalNAc(b1-4)GlcNAc(b1-2)Man(a1-3)[GalNAc(b1-4)GlcNAc(b1-2)Man(a1-6)]Man(b1-4)GlcNAc(b1-4)GlcNAc
Outline: as §1

GalNAc3S(b1-4)GlcNAc3S = biological target: GalNAc3S(b1-4)GlcNAc3S
Outline: as §1

Glc(a1-6)Glc(a1-6)Glc = biological target: Glc(a1-6)Glc(a1-6)Glc
Outline: as §1

B1: LICBM33A (Lactococcus lactis), Q9CE94 (protein)
chain: MKKLLTGLLVAAGLLSVSLLIKTDTVSAHGYVQSPPARGYQGQLDSQSLGWTAAFNIYGNVISNPQSLEAPKGFPECGPADGRIASANGGLGQIGDFVLDNQTSSRWKKTSISTGSNIFTWKYTAPHKTTKWHYYMTKTGWDQNAPLKHSELELIGTINHDGSPATNNLSHTINIPTDRSGYHIVLAVWDVADTSNAFYNVIDINVNNKNASSQVFGPFL
B1 was tested, and the “glycan array binding signal (z-score)” value [1] was -0.276, the “glycan array binding signal (z-score)” value [2] was -0.377 and the “glycan array binding signal (z-score)” value [3] was 6.68. For the same binder, the “glycan array binding signal (z-score)” value [4] was -0.587, the “glycan array binding signal (z-score)” value [5] was 3.62 and the “glycan array binding signal (z-score)” value [6] was -1.52. The “glycan array binding signal (z-score)” value [7] was -0.211, the “glycan array binding signal (z-score)” value (Gal(a1-2)Gal) was -0.28 and the “glycan array binding signal (z-score)” value [8] was -0.268. For the same binder, the “glycan array binding signal (z-score)” value (Gal(a1-3)Gal(b1-4)GlcNAc) was -0.436, the “glycan array binding signal (z-score)” value (Gal(a1-4)Gal(b1-4)GlcNAc) was 0.111 and the “glycan array binding signal (z-score)” value [9] was -0.473. The “glycan array binding signal (z-score)” value [10] was -0.324, the “glycan array binding signal (z-score)” value [11] was -0.512 and the “glycan array binding signal (z-score)” value [12] was 0.114. The “glycan array binding signal (z-score)” value [13] was 4.11, the “glycan array binding signal (z-score)” value [14] was 6.2 and the “glycan array binding signal (z-score)” value [15] was 6.18. The “glycan array binding signal (z-score)” value [16] was -0.959, the “glycan array binding signal (z-score)” value (Gal(b1-4)GlcNAc6P) was 0.236 and the “glycan array binding signal (z-score)” value (Gal3S(b1-3)GalNAc) was -0.215. The “glycan array binding signal (z-score)” value [17] was -0.96, the “glycan array binding signal (z-score)” value [18] was -0.578 and the “glycan array binding signal (z-score)” value (GalNAc3S(b1-4)GlcNAc3S) was -0.284. For the same binder, the “glycan array binding signal (z-score)” value (Glc(a1-6)Glc(a1-6)Glc) was 0.839.

Reference: the supplement of paper PMC8728848
